Laboratory results taken from PubChem BioAssay AID1259339 (Broad Institute, 2017).
The source made the active and inactive calls.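 How the source made its calls: active means fitted AC50 no higher than ten times the top tested dose (cut at about 90 µM in these data); inconclusive means flat curve with 30 to 70% signal loss, or bad fit; inactive means AC50 beyond ten times the top dose.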

Assay: AlphaLISA signal interference compounds, dose response, artefact control, biochemical, TruHit kit (AID 1259339)
Conditions: TruHit alphaLISA kit signal interference counterscreen; series mostly up to 80 µM

Q: With `O=C(NC1CC1)c1cc(-c2ccco2)nc2ccccc12` as the compound, how does the AC50 read?
A: The AC50 was “inactive”.

Q: For `O=C(O)COc1ccc(-n2cccc2)cc1`, which AC50 is on record?
A: The AC50 was “inactive”.

Q: Which AC50 does the source give for `CC(=O)c1ccc(NC(=O)c2noc3c2CCC3)cc1` here?
A: Its AC50 is “inactive”.

Q: Which AC50 does the source give for `NC(=O)C1(N2CCCCC2)CCN(c2ncc(NC(=O)c3ccc(F)cc3)cc2C(=O)O)CC1` here?
A: The AC50 was “inactive”.

Q: For `COc1cccc(NC(=O)CN(C)C(=O)c2cc3c(s2)CCC3)c1`, which AC50 is on record?
A: Its AC50 is 74.6 µM (active).

Q: With `COc1ccc(NC(=O)CN(C)C(=O)c2cc(-c3ccco3)nc3ccccc23)cc1` as the compound, how does the AC50 read?
A: Its AC50 is 36.6 µM (active).

Q: With `O=C(NCc1ccco1)c1c2c(nc3ccccc13)CCC2` as the compound, how does the AC50 read?
A: Its AC50 is 82.4 µM (active).

Q: With `CCc1nccn1CCC(=O)N1C[C@H](CO)C[C@H](CN2CCCC2)C1` as the compound, how does the AC50 read?
A: The AC50 was “inactive”.

Q: Which AC50 does the source give for `CC1CCN(c2nc(-c3ccco3)c3c(c2C#N)CC(C)(C)OC3)CC1` here?
A: Its AC50 is 33.5 µM (active).

Q: Which AC50 does the source give for `NC(=O)C1(N2CCCCC2)CCN(c2ncc(NC(=O)c3ccc(Cl)cc3)cc2C(=O)O)CC1` here?
A: The AC50 was 81.9 µM (active).

Q: With `Cc1ccc(C(=O)Nc2ccc(N3CCC(C(N)=O)(N4CCCCC4)CC3)c(C(=O)O)c2)cc1` as the compound, how does the AC50 read?
A: The AC50 was “inactive”.

Q: With `CCCc1oc(C(=O)O)cc1CN` as the compound, how does the AC50 read?
A: The AC50 was “inactive”.

Q: With `c1coc(-c2cn3ccc4ccccc4c3n2)c1` as the compound, how does the AC50 read?
A: Its AC50 is 81.7 µM (active).

Q: For `C=CCNc1ncnc2c1CCN(C(=O)c1ccc(CSC)o1)CC2`, which AC50 is on record?
A: Its AC50 is “inactive”.

Q: Which AC50 does the source give for `N#Cc1c(N)oc(-c2ccco2)c1-c1ccco1` here?
A: The AC50 was 29.9 µM (active).

Q: For `O=C(COC(=O)c1ccc(S(=O)(=O)NCc2ccco2)cc1)Nc1ccc(Cl)cn1`, which AC50 is on record?
A: The AC50 was > 160 µM (inactive).

Q: With `COc1ccc2nc(-c3ccco3)c(-c3ccco3)nc2c1` as the compound, how does the AC50 read?
A: The AC50 was 35.1 µM (active).

Q: Which AC50 does the source give for `O=C(Nc1ccc2oc(-c3ccncc3)nc2c1)c1ccc2c(c1)OCO2` here?
A: Its AC50 is “inactive”.

Q: With `Cc1ccc(-c2nnc(-c3nc(Nc4nc5ccccc5s4)c4ccccc4n3)o2)cc1` as the compound, how does the AC50 read?
A: The AC50 was “inactive”.

Q: With `COc1ccc(-c2ccc(CCC(=O)O)o2)cc1` as the compound, how does the AC50 read?
A: Its AC50 is “inactive”.

Q: For `C=CC(=O)N1CCCC2(CCN(CCN3CCCC3)C2=O)C1` (stereo unspecified), which AC50 is on record?
A: Its AC50 is “inactive”.

Q: For `CC1(C)Cc2ccccc2-c2nc(-c3ccccc3)oc(=O)c21`, which AC50 is on record?
A: The AC50 was 33.4 µM (active).

Q: For `O=[N+]([O-])c1cccc(-c2nnc3ccc4ccccc4n23)c1`, which AC50 is on record?
A: Its AC50 is “inactive”.

Q: With `CN(C)c1ccc(CN2C[C@H]3CC[C@@H]2CN(C(=O)c2ccncc2)C3)cn1` as the compound, how does the AC50 read?
A: Its AC50 is “inactive”.

Q: With `COC[C@]1(O)CCN(C(=O)CCN(C)S(C)(=O)=O)CC1(C)C` as the compound, how does the AC50 read?
A: The AC50 was “inactive”.

Q: With `O=C(Nc1nccs1)c1cc(-c2ccccn2)nc2c(Cl)cccc12` as the compound, how does the AC50 read?
A: The AC50 was 2.07 µM (active).

Q: For `O=C1CS/C(=N\N=C\c2ccco2)N1c1ccccc1`, which AC50 is on record?
A: Its AC50 is 30.8 µM (active).

Q: With `CC1=CCC(C(=O)O)C(C(=O)NC2CCCCC2)C1` (stereo unspecified) as the compound, how does the AC50 read?
A: Its AC50 is “inactive”.

Q: With `O=C(COC(=O)c1cc(-c2ccco2)nc2ccccc12)NCc1ccccc1` as the compound, how does the AC50 read?
A: The AC50 was 35.1 µM (active).

Q: With `O=S(=O)(c1ccccc1)N1CC2CN(Cc3ccc(O)cc3)C2C1` (stereo unspecified) as the compound, how does the AC50 read?
A: The AC50 was “inactive”.

Q: For `O=C(COc1cccnc1[N+](=O)[O-])c1ccc(Cl)s1`, which AC50 is on record?
A: Its AC50 is 23.2 µM (active).

Q: For `Cc1cncc(-c2ccc(S(N)(=O)=O)cc2F)c1`, which AC50 is on record?
A: Its AC50 is “inactive”.

Q: With `O=C(Nc1nc(-c2nc3ccccc3s2)cs1)c1ccco1` as the compound, how does the AC50 read?
A: The AC50 was “inactive”.

Q: With `CC(C)(C)c1ccc(-c2nc(C#N)c(NCc3ccncc3)o2)cc1` as the compound, how does the AC50 read?
A: Its AC50 is 22.1 µM (active).

Q: For `COc1ccc(S(=O)(=O)N2CCN(C(=O)c3cc4c(s3)CCC4)CC2)cc1`, which AC50 is on record?
A: Its AC50 is > 160 µM (inactive).

Q: With `CCCc1cc(C(=O)N2CC[C@H]3CNC[C@H]32)n(C)n1` as the compound, how does the AC50 read?
A: The AC50 was “inactive”.
